Screening results from PubChem.
The list is not random: actives were taken first. Their share in the collection is about 1.8%.
PP5 primary: PP5 phosphatase inhibitors, primary screen, biochemical, fluorescence. purified PP5c, OMFP substrate fluorescence. Serine/threonine-protein phosphatase 5 (Homo sapiens), P53041. 320,000 tested, 0.18% active. inhibition, % at 6.7 µM;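 active = inhibition above the campaign's mean inhibition across all tested compounds plus 3 SD, cut at about 9.5% in these data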
Target sequence (P53041 whole entry, looked up): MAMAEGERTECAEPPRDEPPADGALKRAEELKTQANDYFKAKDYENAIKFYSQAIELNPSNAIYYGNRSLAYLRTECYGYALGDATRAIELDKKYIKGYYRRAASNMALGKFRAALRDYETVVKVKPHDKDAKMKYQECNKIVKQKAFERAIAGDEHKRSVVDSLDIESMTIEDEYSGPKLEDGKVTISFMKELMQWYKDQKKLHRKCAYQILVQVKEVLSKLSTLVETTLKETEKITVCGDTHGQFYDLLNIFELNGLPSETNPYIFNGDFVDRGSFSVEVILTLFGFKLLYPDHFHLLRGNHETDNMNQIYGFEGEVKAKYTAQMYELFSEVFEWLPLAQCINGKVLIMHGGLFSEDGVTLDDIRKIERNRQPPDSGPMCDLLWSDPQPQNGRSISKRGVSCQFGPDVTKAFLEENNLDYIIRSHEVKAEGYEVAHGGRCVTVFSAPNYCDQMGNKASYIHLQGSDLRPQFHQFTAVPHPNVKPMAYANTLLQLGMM
PP1 counter: PP1-alpha phosphatase inhibitors, primary screen, counter-screen for PP5 inhibitor project, biochemical, fluorescence, OMFP substrate, single point; inhibition, % at 6.7 µM; AID 2235, 2010; 320,000 tested, 0.9% active; purified PP1alpha;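 active = inhibition above the mean inhibition of all tested compounds plus 3 SD, computed separately for each screening campaign, cut at about 15% in these data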
PME-1 inh: PME-1 inhibitors via competitive probe labeling, primary screen, biochemical, fluorescence polarization, FP-Rh probe, HTS. inhibition, % at 5.9 µM. Protein phosphatase methylesterase 1 (Homo sapiens), Q9Y570. recombinant PME-1. 320,000 tested, 0.53% active;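 active = inhibition above the campaign mean of all compounds plus 3 SD, cut at about 26% in these data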;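 note: competitive labeling of PME-1 active site by serine hydrolase directed probe; inhibitors block probe labeling so polarization falls and inhibition rises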
LYPLA1 inh: LYPLA1 inhibitors, primary screen, counter-screen for PME1 inhibitor project, biochemical, fluorescence polarization, FP-Rh probe ABPP; 320,000 tested, 0.16% active; inhibition, % at 5.9 µM; AID 2174, 2009; Acyl-protein thioesterase 1 (Homo sapiens), O75608; recombinant LYPLA1;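 active = inhibition above the mean of all tested compounds plus 3 SD, set per campaign, cut at about 14% in these data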;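 note: inhibitors block serine hydrolase probe labeling of LYPLA1 so polarization falls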
LYPLA2 inh: LYPLA2 inhibitors, primary screen, counter-screen for PME1 inhibitor project, biochemical, fluorescence polarization, FP-Rh probe ABPP | Acyl-protein thioesterase 2 (Homo sapiens), O95372 | recombinant LYPLA2 | inhibition, % at 5.9 µM | 320,000 tested, 0.38% active | AID 2177, 2009;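 active = inhibition above the screen-wide mean plus 3 SD, limit set per campaign, cut at about 26% in these data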
Fam108B inh: mouse Fam108B serine hydrolase inhibitors, primary screen, counter-screen for RBBP9 inhibitor project, biochemical, fluorescence polarization | recombinant Fam108B, FP-Rh probe fluorescence polarization | inhibition, % at 9.51 µM | 300,000 tested, 0.33% active | AID 1947, 2009;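 active = inhibition above the screen mean inhibition plus 3 SD, computed separately per campaign, cut at about 18% in these data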;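 note: inhibitors lower polarization as less probe binds the enzyme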
LYPLA1 confirm: LYPLA1 inhibitors, retest, confirmation, counter-screen for PME1 inhibitor project, biochemical, fluorescence polarization, FP-Rh probe ABPP. shares compounds with LYPLA1 inh. inhibition, % at 5.9 µM. 480 tested, 69% active. recombinant LYPLA1. AID 2233, 2010;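 active = mean inhibition across replicates above the hit cutoff set in the primary screen, cut at about 15% in these data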;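 note: loss of FP-Rh probe labeling of LYPLA1 seen as lower polarization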
LYPLA2 conf: LYPLA2 inhibitors, retest, confirmation, counter-screen for PME1 inhibitor project, biochemical, fluorescence polarization, FP-Rh probe ABPP; recombinant LYPLA2; 1,100 tested, 72% active; shares compounds with LYPLA2 inh; inhibition, % at 5.9 µM;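 active = mean inhibition across replicates above the hit cutoff set in the primary screen, cut at about 26% in these data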;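 note: blocked labeling of the enzyme by serine hydrolase FP-Rh probe lowers polarization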
LYPLA2 ABPP: LYPLA2 inhibitors in proteome, late-stage follow-up, gel-based competitive ABPP, fluorescence, assay provider; shares compounds with LYPLA2 inh; rhLYPLA2 in mouse brain proteome, gel ABPP FP-Rh; inhibition, % at 20 µM; 150 tested, 30% active; AID 652029, 2013;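 active = inhibition of LYPLA2 enzyme probe labeling above about 50%, limit read from the data; inactive = inhibition below that limit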;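 note: loss of FP-Rh probe labeling of the LYPLA2 gel band measured as band density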
PP1 confirm: PP1 phosphatase inhibitors, confirmation, biochemical, fluorescence, OMFP substrate, triplicate. 1,900 tested, 52% active. inhibition, % at 6.7 µM. shares compounds with PP1 counter. purified PP1alpha. AID 2358, 2010;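 active = mean PP1 inhibition above a set limit taken from the earlier primary screen, cut at about 15% in these data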
PP5 counter: PP5 phosphatase inhibition by PP1 hits, confirmation, counter-screen for PP1 inhibitor project, biochemical, fluorescence, triplicate. shares compounds with PP1 counter. purified PP5c, OMFP fluorescence. inhibition, % at 6.7 µM. 1,900 tested, 4% active. AID 2360, 2010;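 active = mean PP5 inhibition over triplicate wells above about 9.5% taken from the earlier PP1 screen, limit read from the data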
Of the large screens only hits and unclear results are named; the others gave an inactive call (follow-up assays come after a bar, where shown).

Cc1cc(N)ccc1N1CCCC1	PP1 counter 21, PME-1 inh 33, LYPLA1 inh 22, LYPLA2 inh 29 | LYPLA1 confirm inactive | LYPLA2 conf inactive | PP1 confirm inactive | PP5 counter inactive
COc1cccc(-c2cc(C(=O)N3CCN(Cc4ccc5c(c4)OCO5)CC3)on2)c1	LYPLA2 inh 30 | LYPLA2 conf 29
Cc1nnc(SCC(=O)Nc2cccc(S(=O)(=O)N(C)c3ccccc3)c2)s1	none
O=C(O)C1=C[C@H](c2ccc3c(c2)OCO3)C[C@H](OCCCCO)O1	none
Cc1noc(NS(=O)(=O)c2ccc(NC(=O)Nc3ccc(Cl)c(Cl)c3)cc2)c1C	PP1 counter 18, PME-1 inh 51, LYPLA1 inh 35 | LYPLA1 confirm inactive | PP1 confirm inactive | PP5 counter inactive
CCc1nn(CC(=O)N2CCN(c3ccc(F)cc3)CC2)c(=O)c2cc3occc3n12	none
CSCC[C@H](NC(=O)[C@H]1N2C(=O)c3ccccc3C2SC1(C)C)C(=O)NCc1ccncc1 (stereo partly specified)	none
O=C(C1CCC(Cn2c(=S)[nH]c3ccccc3c2=O)CC1)N1CCN(c2ccccc2)CC1 (stereo unspecified)	LYPLA1 inh 35.5, LYPLA2 inh 53.0 | LYPLA1 confirm 45.2 | LYPLA2 conf 52.3
Clc1ccc(OCCCCSc2ncccn2)cc1	none
O=C(COc1ccccc1Cl)Nc1ccc(N2CCCC2)cc1	PP1 counter 28, LYPLA1 inh 33, LYPLA2 inh 27 | LYPLA1 confirm inactive | LYPLA2 conf inactive | PP1 confirm inactive | PP5 counter inactive
COC(=O)c1ccc2c(c1)SC1=C(CCCC1=O)N2	PME-1 inh 29, LYPLA1 inh 28, LYPLA2 inh 27 | LYPLA1 confirm 19 | LYPLA2 conf inactive
Cc1ccc(NC(=O)C2C3CCCC2C3c2ccccc2)cc1C (stereo unspecified)	none
CC(C)/C=C/CN1CCN(CCCc2ccccc2)C(CCO)C1 (stereo unspecified)	none
Cc1ccccc1/C=C/C1=NCCN1	none
C/C(=N/NC(=O)c1cc2ccccc2cc1O)C1C(=O)c2ccccc2C1=O	PP1 counter 24, PME-1 inh 79, LYPLA1 inh 63, Fam108B inh 75 | LYPLA1 confirm 57 | PP1 confirm 17 | PP5 counter inactive
COC(=O)c1ccc(C2/C(=C(/O)c3ccc(OC)cc3)C(=O)C(=O)N2c2cc(C)on2)cc1 (stereo unspecified)	none
O=c1cc(O)c2c(=O)n(C3CCCCC3)c3ccccc3c2o1	none
O=C(N1CCOCC1)n1nnc2ccccc21	LYPLA1 inh 91.1, LYPLA2 inh 46.9 | LYPLA1 confirm 94.1 | LYPLA2 conf 51.5
CC(C)CCNC(=O)NC(=O)COC(=O)/C=C/c1cccc([N+](=O)[O-])c1	LYPLA1 inh 25, LYPLA2 inh 30 | LYPLA1 confirm 31 | LYPLA2 conf 32
O=C(CCCc1ccccc1)N1CCN(c2ccc([N+](=O)[O-])cc2)CC1	LYPLA1 inh 32.9, LYPLA2 inh 38.7 | LYPLA1 confirm 41.1 | LYPLA2 conf 54.0
O=C(CSc1n[nH]c(=O)[nH]c1=O)Nc1ccc2c(c1)C(=O)c1ccccc1C2=O	PP1 counter 21, LYPLA1 inh 14 | LYPLA1 confirm inactive | PP1 confirm 31 | PP5 counter inactive
Cc1ccc(NC(=O)CS(=O)CC(=O)Nc2ccccc2-c2ccc(C)o2)cc1 (stereo unspecified)	PME-1 inh 35.5, LYPLA1 inh 33.2, LYPLA2 inh 41.4 | LYPLA1 confirm inactive | LYPLA2 conf inactive
O=C(/C=C/c1ccccc1)N1CCN(CCN2C(=O)c3cccc4cccc(c34)C2=O)CC1	LYPLA1 inh 36.6, LYPLA2 inh 63.6 | LYPLA1 confirm 35.0 | LYPLA2 conf 58.7
C[N+]1=C(/C=C/Nc2ccccc2Cl)C(C)(C)c2ccccc21	none
O=C(COc1ccc(Cl)cc1)N1CCN(c2ccc([N+](=O)[O-])c(N3CCOCC3)c2)CC1	LYPLA1 inh 68, LYPLA2 inh 32 | LYPLA1 confirm 75 | LYPLA2 conf 29
CC(=O)Nc1ccc(S(=O)(=O)NC2CCSc3ccccc32)cc1 (stereo unspecified)	LYPLA2 inh 32 | LYPLA2 conf inactive
Cc1nc(CCNC(=O)c2cc(COc3ccc(F)cc3Cl)on2)sc1C	none
COc1cc(F)ccc1S(=O)(=O)N1CCN(c2ccccc2)CC1	none | PP1 confirm inactive | PP5 counter inactive
Cc1ccc(NC(=O)CSc2nnc(C)n2C2CC2)cc1S(=O)(=O)N1CCOCC1	none (no result: Fam108B inh)
Cc1cc(NS(=O)(=O)c2ccc(Nc3nc(-c4sc(NC(=O)c5ccccc5)nc4C)cs3)cc2)no1	PME-1 inh 80.9, LYPLA1 inh 41.1, LYPLA2 inh 58.9 | LYPLA1 confirm 36.8 | LYPLA2 conf 37.4
CCCCCCN1C=CC(=C/C=C(\C#N)C(=O)OCC)C=C1	LYPLA1 inh 25.4, LYPLA2 inh 41.2 | LYPLA1 confirm 26.7 | LYPLA2 conf 35.5
CC#CC(=O)N1CCC(n2nccc2NC(=O)c2ccc3c(c2)OCO3)CC1	LYPLA1 inh 26.0, LYPLA2 inh 31.0 | LYPLA1 confirm 36.6 | LYPLA2 conf 30.1
COc1ccc([N+](=O)[O-])cc1NC(=S)NC(C)=O	none
CCCOC(=O)c1ccc(Oc2coc3c(CN(CC)CC)c(O)ccc3c2=O)cc1	LYPLA1 inh 30.2, LYPLA2 inh 33.7 | LYPLA1 confirm 32.5 | LYPLA2 conf 28.4
O=C(CCCCCCN1C(=O)c2ccccc2C1=O)N1CCC(c2ccccc2)C1 (stereo unspecified)	LYPLA1 inh 68, LYPLA2 inh 76 | LYPLA1 confirm 68 | LYPLA2 conf 70
